# Where “and” joins values, the source holds several entries; their conditions need not be identical. Equal values may be shown once. Inconclusive results are not listed. A call without a number means that no potency is given here. Calls of active or inactive are those of the source. Calls come from the whole dose curve; as a rule, active = well fitted cell-killing curve with a large enough effect; inconclusive = small, poorly fitted or top-dose-only effect; inactive = flat fitted curve, though single readings scatter. Square brackets hold non-standard residues; d marks the D form. Peptide text beside a SMILES is read from it. * marks the point of attachment. ξ: configuration not given here. Hexanoyl = CCCCCC(=O)*; ξL = CC(C)CC(N)C(=O)O
# Test: A2780 Cisplatin Sensitive Ovarian Cancer Cell Toxicity qHTS against the NCATS CANVASS Library (AID 1347353); note: nearly all actives have a fitted effect of over 60% in size
# Conditions: A2780 ovarian cancer viability, ATPLite luminescence, 72 h; series mostly up to 46.1 µM
# Text: Natural products and their derivatives continue to be wellsprings of nascent therapeutic potential. However, many laboratories have limited resources for biological evaluation, leaving their previously isolated or synthesized compounds largely or completely untested. To address this issue, the Canvass library of natural products was assembled (https://tripod.nih.gov/canvass), in collaboration with academic and industry researchers, for quantitative high-throughput screening (qHTS) across a diverse set of cell-based and biochemical assays. The pure (>85% purity by liquid chromatography/mass spectrometry [LC/MS]) Canvass library of 346 natural products were submitted by 45 academic laboratories and companies around the world. We collected pure natural products to circumvent deconvolution and structure elucidation due to time and resource limitations. The library was formatted into 1536-well plates and evaluated in 50 qHTS (in an 11-pnt concentration series) bioassays with broad scope of disease-relevant mechanisms. The resulting data set from 50 different assays was then systematically analyzed to identify overall trends and specific natural products with interesting biological activities. Reported herein are the results of each individual qHTS and their corresponding assay protocol. National Center for Advancing Translational Sciences (NCATS), Rockville, MD National Institute of Health (NIH), Bethesda, Maryland
# Cancer Cell Toxicity protocol 1. In a 1536 well, white solid bottom tissue culture plates (Corning 7494), A2780 cisplatin sensitive ovarian cancer cells were dispensed in each well at a final concentration of 750 cells / well (5uL volume) using the Multidrop Combi (Thermo Fisher Scientific) dispenser. 2. The plates were incubated for 4 hours at 37 degrees C/5% CO2/95% Rh. 3. Compounds were pin transferred (~23nL volume) via Wako Pin-tool (Wako Automation, Richmond VA) equipped with a 1536 pin head. The assay plates were treated with compounds in an 11-pnt concentration series with a final concentration range of […] to 85uM. 4. Bortezomib was used as a single dose control (0.5mM column 4, rows 1 - 32) at a final concentration of 1.9uM and as a 16pnt titration (1mM; 1:2 dilution; 16-points; n = 2; column 3, rows 1 - 32) with final concentration range of 0.1nM - 3.8uM. 5. The assay plates were incubated for 72 hours at 37 degrees C/5% CO2/95% Rh. 6. 4uL ATPLite detection reagent was then added to the plates (columns 2 - 48, rows 1 - 32) and incubated at room temperature for additional 10 min. 7. Luminescence signal was acquired via the ViewLux plate reader (PerkinElmer) using a clear filter, 2 second exposure and 2x binning settings.
# Potency is the fitted concentration of half-maximal effect.
row,SMILES,Potency
1,CN1CC[C@@]23c4ccccc4N[C@@H]1[C@@]21CCN(C)[C@@H]3Nc2ccccc21,inactive
2,CC(CCC[C@]1(C)C(=O)C=C[C@@]23C[C@]4(C)O[C@@H](C[C@@H]4[C@H]2O)C31)C(=O)O (stereo not given in full),inactive
3,C/C=C/c1cc2c(c(=O)o1)C(=O)[C@@H](O)[C@H](C)O2,2.35 µM (active)
4,CO[C@@H](C[C@@H](C)[C@@H](O)/C=C/C=C/CNC(=O)C(C)(C)[C@H](O)\C(C)=C/C=C\C=C\Cc1cnco1)[C@]1(O)[C@@H](C)C(=O)N(C)[C@@]12COC2=O,inactive
5,COC(=O)[C@]1([C@H]2CCC(=O)O2)CC(=O)c2c(O)cc(C)cc2O1,inactive
6,C=CC(CCCCC)C1C(=O)NC(=O)C1C(=O)C1C(/C=C/C)C=CC2CC(C(=O)O)CC(C)C21 (stereo not given),7.43 µM (active)
7,C=C[C@@]1(C)CC[C@@H]([C@H](C)C(C)=O)O1,inactive
8,CCCCCC(=O)N[C@@H](CC(C)C)C(=O)N[C@H](C=O)CCC(=O)O (Hexanoyl-Leu-Glu-aldehyde),inactive
9,C[C@@H]1CC[C@]2(C(=O)O)CC[C@]3(C)C(=C2[C@H]1C)CC[C@@H]1[C@@]2(C)CC[C@H](O)C(C)(C)[C@@H]2CC[C@]13C,inactive
10,CO/C=C/C(=O)c1cc2cnc3c(N)cc(=NC(=O)C(C)C)c([nH]1)c23,0.0296 µM (active)
11,CC[C@@H](c1cc(OC)c(OC)cc1OC)[C@H](C)[C@@H](/C(C)=C/c1cc(OC)c(OC)cc1OC)c1cc(OC)c(OC)cc1OC,14.8 µM (active) and 20.9 µM (active)
12,C/C=C/C(=O)C1(O)CC2CC(C(=O)O)CC(C)C2C1C1=C2C(=O)NC(=O)C2=C(CCCCC)C(C)O1 (stereo not given),8.33 µM (active)
13,C/C=C(/CO)C(=O)O[C@@H]1[C@H](O)[C@@H](C(=O)OC)O[C@@H]2C[C@H]3OC(n4cnc5c(N)ncnc54)[C@H](OC)[C@H]3O[C@@]12O (stereo not given in full),inactive
14,CC[C@@H]1C[C@@]2(CC)OC(=O)[C@@]3(CC)[C@H](CC)[C@@H]1[C@@H]23,inactive
15,COC(=O)[C@@]12Oc3cccc(O)c3C(O)=C1C(=O)C[C@H](C)[C@H]2O,inactive
16,CC[C@H]1[C@@H](C)[C@@H](c2cc(OC)c(OC)cc2OC)[C@H](C)[C@@H](c2cc(OC)c(OC)cc2OC)[C@@]12C=C(OC)C(=O)C=C2OC,9.35 µM (active)
17,C/C=C(/C)c1cc(O)c(C)c2c1Oc1cc(O)cc(C)c1C(=O)O2,inactive
18,COC(=O)c1cc2cc3c(c(O)c2c(=O)o1)OC1(CC3)CC2=C(O1)C(=O)c1c(O)c(OC)cc(OC)c1C2=O (stereo not given),20.9 µM (active)
19,C[C@H](c1cnc(N)[nH]1)c1ccc(O)c2[nH]cc(-c3cnc(-c4c[nH]c5ccccc45)c(=O)[nH]3)c12,inactive
20,CCC(=O)N[C@@H](C[C@H](C)C(Cl)(Cl)Cl)C(=O)N1C(=O)C=C(OC)[C@@H]1CC(C)C,26.4 µM (active)

row,SMILES,Potency
1,COc1cc2c(c(O)c1O)C(=O)c1c(coc1C)C2=O,4.69 µM (active)
2,CC(C)=CCC/C(C)=C/Cc1cc([C@@H]2CC(=O)c3c(cc(O)c(CC=C(C)C)c3O)O2)ccc1O,inactive
3,C=C1CC[C@@H](Br)C(C)(C)[C@]12CC=C(C)C(=O)C2,inactive
4,C=C1CCC2C(C)(C(=O)O)CCC(CC/C(C)=C/C(=O)NC(CCC(N)=O)C(=O)O)[C@@]2(C)C1 (stereo not given in full),inactive
5,C[C@]12CC[C@]3(C1)[C@H](CC2=O)C[C@@H](OC(=O)c1ccccc1)[C@H]1[C@](C)(C(=O)O)CCC[C@@]13C,16.6 µM (active)
6,C=C[C@]1(C)CC[C@@H]([C@H](C)C(=O)CC=C(C)C)O1,inactive
7,CN1CC[C@]23c4ccccc4N[C@H]1[C@]21CCN(C)[C@H]3Nc2ccccc21,inactive
8,CC1=C[C@H]2[C@H]3C(=O)C(c4ccc(O)cc4)=C[C@@]3(c3ccc(O)cc3)[C@@H]1C(=O)[C@]2(C)O,0.418 µM (active)
9,Cc1cc(C)c(O)c(C(=O)CC2CC(=O)NC(=O)C2)c1,4.69 µM (active)
10,C=C1C[C@H]2O[C@@H]3[C@@H]4[C@H](CC[C@@](C)(O)[C@@H]42)[C@H](C)COC3(C)[C@@H](OC(=O)CCCCCCC)CC1=O (stereo not given in full),13.2 µM (active)
11,COc1ccc([C@@H]2c3cc4c(cc3C[C@H](C)C2C)OCO4)cc1OC (stereo not given in full),10.5 µM (active)
12,CC(C)=CCC[C@]1(C)[C@H]2CC(=O)[C@@]3(CO3)[C@@H]1C2,inactive
13,CC[C@H]1[C@H](C)[C@H](c2cc(OC)c(OC)cc2OC)[C@@H](C)[C@H](c2cc(OC)c(OC)cc2OC)[C@@]12C=C(OC)C(=O)C=C2OC,14.8 µM (active)
14,C=C1C[C@]23C=CC(=O)[C@@](C)(CCCC(C)C(=O)N[C@@H](CO)C(=O)O)[C@@H]2C[C@@H]1CC3 (stereo not given in full),inactive
15,O[C@H]1c2ccccc2-c2c3c(cc4c2[C@@H]1NCC4)OCO3,11.8 µM (active)
16,CC1(C)CC[C@]2(CO)CC[C@]3(C)C(=CCC4[C@@]5(C)CC[C@H](O)C(C)(C)C5CC[C@]43C)C2C1 (stereo not given in full),inactive
17,COC(=O)c1cccc2oc(-c3cccc4oc(-c5c(C)cccc5O)nc34)nc12,3.32 µM (active)
18,O=C1CC2OCC=C3CN4C5CC3C2[C@@H]2N1c1ccccc1[C@]52C[C@@H]4C1=C[C@H]2C3CC4N(CC[C@@]45c4ccccc4N(C1=O)[C@@H]25)C/C3=C/CO (stereo not given in full),7.43 µM (active)
19,C/C=C1/CN2C3CC1C1C=CC(=O)N4c5ccccc5[C@@]3(C[C@@H]2C2=C[C@H]3C5CC6N(CC[C@@]67c6ccccc6N(C2=O)[C@@H]37)C/C5=C/C)[C@H]14 (stereo not given in full),11.8 µM (active)
20,CC[C@@H](C)[C@H]1NC(=O)C(CC(C)C)NC(=O)[C@@H](CC(C)C)NC(=O)[C@H](Cc2c[nH]c3ccccc23)NC(=O)CNC(=O)[C@@H](CC(N)=O)NC1=O (stereo partly drawn) (cyclo(GW[dL][ξL][dI][dN])),inactive
